Holding throughout (experiment): qHTS profiling for inhibitors of Plasmodium falciparum proliferation (AID 504749); further: nearly all actives have a fitted effect of over 60% in size
Settings in all cases: P. falciparum in erythrocytes, SYBR Green DNA, 72 h; series mostly up to 28.7 µM

In one assay the test system is ATS189. Put shortly: (§1)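 Each compound contacts P. falciparum-infected red blood cells for 72 h at 37 C; lysis buffer (Tris, EDTA, saponin, Triton X, SYBR Green I) is added and fluorescence measured next morning; values normalized to controls.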
Another assay relates to ATS95. Put shortly: as §1
The next assay deals with C2A. The essentials: as §1
For another assay, the system named is CP185. Put shortly: as §1
In a further assay the test system is CP191. Put shortly:
as §1

A further assay has as its system CP192. The essentials:
as §1

In a further assay the test system is CP194. The essentials:
as §1

Another assay deals with CP201. The essentials:
as §1

Another assay deals with CP203. The essentials:
as §1

The next assay deals with CP211. The essentials: as §1

Several values for one entry are separate records, joined by “and”; a condition that tells them apart may be missing. Equal entries are not always repeated. Results filed as inconclusive are left out. Activity calls are given as the source filed them. The call rests on the fitted dose curve; in most records, active means well fitted inhibition curve with a large enough effect; inconclusive means small, poorly fitted or top-dose-only effect; inactive means flat fitted curve, though single readings scatter.
Potency means the concentration at half of the fitted maximal effect.

As for `CN1C(=O)CN=C(c2ccccc2)c2cc([N+](=O)[O-])ccc21`, the Potency entry in the assay on ATS189, in the assay on ATS95, in the assay with C2A, in the assay with CP185, in the assay on CP191 and in the assay with CP192 was “inactive” each time. The Potency result with CP194, in the assay on CP201, in the assay on CP203 and in the assay with CP211 was “inactive” throughout.

Take `CCN(CC)C(C)C(=O)c1ccccc1` (stereo not given): the Potency result in the assay on ATS189, in the assay with ATS95, with C2A, with CP185, in the assay on CP191 and in the assay on CP192 was “inactive” throughout. The Potency entry in the assay with CP194, with CP201, in the assay with CP203 and in the assay on CP211 was “inactive” each time.

As for `COC(=O)C1=CCCN(C)C1`, the Potency entry in the assay on ATS189, in the assay on ATS95, with C2A, in the assay on CP185, in the assay with CP191 and in the assay on CP192 was “inactive” throughout. The Potency entry in the assay with CP194, with CP201, in the assay on CP203 and in the assay on CP211 was “inactive” each time.

For `CCNc1nc(Cl)nc(NCC)n1`, the Potency entry in the assay on ATS189, in the assay on ATS95, in the assay on C2A, in the assay on CP185, in the assay with CP191 and with CP192 was “inactive” each time. In addition, the Potency entry with CP194, in the assay on CP201, in the assay on CP203 and in the assay on CP211 was “inactive” throughout.

In the case of `CN1C[C@@H](NS(=O)(=O)N(C)C)C[C@@H]2c3cccc4c3c(cn4C)C[C@H]21`, the Potency result in the assay on ATS189, in the assay on ATS95, in the assay with C2A, in the assay on CP185, in the assay with CP191 and in the assay with CP194 was “inactive” in each case. Further, the Potency result in the assay on CP201 and in the assay with CP203 was “inactive” each time.

Take `O=C(NC(=O)c1c(F)cccc1F)Nc1cc(Cl)c(OC(F)(F)C(F)C(F)(F)F)cc1Cl` (stereo not given): the Potency result with CP192, with CP194, in the assay on CP201, in the assay with CP203 and in the assay on CP211 was “inactive” each time.

With `CCOC(=O)NC(O)C(Cl)(Cl)Cl` (stereo not given), the Potency result in the assay with ATS189, in the assay on ATS95, in the assay with C2A, with CP185, with CP191 and in the assay with CP192 was “inactive” in each case. Further, the Potency result in the assay with CP194, in the assay with CP201, in the assay with CP203 and in the assay on CP211 was “inactive” throughout.

For `CC(C)NCC(O)c1ccc(N)c(C#N)c1` (stereo not given), the Potency entry in the assay on ATS189, with ATS95, in the assay on C2A, with CP185, in the assay on CP191 and in the assay with CP192 was “inactive” in each case. Moreover, the Potency entry in the assay on CP194, in the assay with CP201, with CP203 and with CP211 was “inactive” each time.

On to `C[C@]12Cc3nonc3C[C@@H]1CC[C@@H]1[C@@H]2CC[C@@]2(C)[C@H]1CC[C@]2(C)O`, for which the Potency result with ATS189, with ATS95, in the assay on C2A, in the assay on CP185, in the assay on CP191 and in the assay with CP192 was “inactive” throughout. The Potency entry in the assay on CP201, in the assay with CP203 and with CP211 was “inactive” each time.

`CCCCCCCCCCCC[N+](C)(C)CCOc1ccccc1`: the Potency in the assay on ATS189 was 8.91 µM (active); with C2A, 7.08 µM (active); in the assay on CP185, 7.94 µM (active); in the assay on CP191, 4.47 µM (active); with CP192 it was 9.53 µM (active); in the assay on CP194, 15.1 µM (active). Moreover, the Potency with CP201 is 10.7 µM (active); in the assay with CP203, 10.7 µM (active); in the assay on CP211, 8.49 µM (active).

With `ClC1=C(Cl)C2(Cl)C(CBr)CC1(Cl)C2(Cl)Cl` (stereo not given), the Potency entry with ATS189, with ATS95, in the assay with C2A, in the assay on CP185, in the assay with CP191 and with CP192 was “inactive” in each case. Besides, the Potency result in the assay with CP194, in the assay with CP201, in the assay on CP203 and in the assay with CP211 was “inactive” in each case.

As to `CN1C(=O)[C@@H](NC(=O)c2cc3ccccc3[nH]2)N=C(c2ccccc2)c2ccccc21`, the Potency result with CP201 was “inactive”.

Turning to `CC[n+]1c(-c2ccccc2)c2cc(N)ccc2c2ccc(N)cc21`, the Potency in the assay on ATS189 was 141 nM (active) and 708 nM (active); with ATS95 it was 126 nM (active) and 355 nM (active); in the assay on C2A, 251 nM (active) and 355 nM (active); in the assay on CP185 it was 158 nM (active) and 316 nM (active); in the assay with CP191, 282 nM (active) and 447 nM (active); with CP192, 190 nM (active) and 426 nM (active). The Potency was 269 nM (active) and 1.2 µM (active) with CP194; 379 nM (active) and 1.35 µM (active) in the assay on CP201; 213 nM (active) and 675 nM (active) in the assay with CP203; 213 nM (active) and 601 nM (active) with CP211.

As for `Cc1ccc(N=CN(C)C=Nc2ccc(C)cc2C)c(C)c1`, the Potency result in the assay with ATS189, in the assay with ATS95, in the assay with C2A, in the assay on CP185, in the assay with CP191 and in the assay with CP192 was “inactive” each time. The Potency result in the assay on CP194, with CP201, with CP203 and in the assay on CP211 was “inactive” each time.

`Cc1c(Cl)c(=O)oc2cc(OP(=O)(OCCCl)OCCCl)ccc12`: the Potency is 11.2 µM (active) in the assay on ATS189; 7.94 µM (active) with ATS95; 10 µM (active) in the assay on C2A; 10 µM (active) in the assay on CP191; 9.53 µM (active) in the assay on CP194; 13.5 µM (active) in the assay with CP201. Besides, the Potency with CP203 was 8.49 µM (active); in the assay with CP211, 9.53 µM (active).
